According to PubChem BioAssay (NCATS):
Records with an inconclusive call do not appear. Calls of active or inactive are those of the source. Unless noted, calls follow the shape of the dose curve; as a rule, active = well fitted curve in the direction sought with a large enough effect; inconclusive = small, poorly fitted or top-dose-only effect, or another doubt; inactive = no such curve, though single readings can be large; an effect the other way counts as inactive or inconclusive.

Legend:
[1] = AP1 Signaling Pathway (AID 357; active = well fitted curve in either direction with a large enough effect, not every such curve was filed as active; also: % is scaled to controls: 0 for no effect and ±100 for the full control effect)
How it was run: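 In this screen, ME-180 cells in Opti-MEM with 0.5% dialyzed FBS received EC50 EGF and compound titrations for 5 h. AP-1 reporter beta-lactamase was detected via CCF4 ratio, giving AC50 for positive and negative modulators.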

[2] = NFAT Signaling Pathway (AID 444; active = well fitted curve in either direction with a large enough effect, not every such curve was filed as active;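 also: carbachol stimulus at about its EC50 of 1 µM final; % is scaled to controls: 0 for no effect and ±100 for the full control effect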); settings: Jurkat NFAT-bla M1, carbachol, beta-lactamase ratio, 5 h; at 17.2 µM (top of the series) unless noted
How it was run: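 Jurkat cells carrying an NFAT-driven β-lactamase reporter and co-transfected muscarinic M1 receptor were treated with compound plus carbachol (1 uM final, an EC50 level) for 5 h at 37 °C. CCF4 loading followed for 1 h at RT; 460/530 nm ratio gave %activity.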

[3] = Stat Signaling Pathway (AID 446; active = well fitted curve in either direction with a large enough effect, not every such curve was filed as active;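 also: ME-180 cervical cancer cells given 40 pM IL-6 alongside compound; SIE-controlled beta-lactamase reporter measured as 460/530 nm FRET emission ratio; % is scaled to controls: 0 for no effect and ±100 for the full control effect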)
How it was run: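 Emission at 460 and 530 nm (excitation 405 nm) reports SIE-controlled beta-lactamase in ME-180 cells. Cells received compound with 40 pM IL-6 for 5 hrs at 37 C; data scaled between 300 pM IL-6 and 125 nM JAK-inhibitor controls.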

[4] = target: Glucocorticoid receptor (Homo sapiens) (UniProt P04150); assay: GR-GFP Redistribution (AID 450;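 active = compounds whose dose series gives a full or clear partial fitted curve of increased nuclear translocation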; also: potency is read from the fitted curve at half-maximal effect); settings: U2OS GR-GFP nuclear translocation, laser cytometry, 2 h
[5] = target: Glucocorticoid receptor (Homo sapiens) (UniProt P04150); assay: GR-EFC Redistribution (AID 451; calls by dose curve; also: potency is read from the fitted curve at half-maximal effect); settings: CHO-K1 GR-EFC translocation, beta-gal luminescence, 2 h
How it was run: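 CHO-K1 cells stably expressing nuclear-localized β-gal enzyme acceptor and GR fused C-terminally to the enzyme donor fragment; ligand-driven nuclear translocation restores β-gal by complementation. Compounds titrated up to 46 uM final, 2 h at 37 °C; luminescence read.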

[6] = target: Mitogen-activated protein kinase 10 (Mus musculus) (UniProt Q61831); assay: JNK3 AlphaScreen Assay (AID 530; active = well fitted curve in either direction with a large enough effect, not every such curve was filed as active;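 also: kinase came from lysate of stimulated human HepG2 cells; signal reports phosphorylation of biotinylated GST-cJun 1-79 at Ser73 with 10 µM ATP; % is scaled to controls: 0 for no effect and ±100 for the full control effect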)
How it was run: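 Biotinylated GST-cJun(1-79) served as substrate for JNK3 in HepG2 lysates stimulated with IL-1beta and TNF-alpha. ATP was 10 uM final, pH 7.6. Ser73 phosphorylation was quantified by AlphaScreen (680 nm excitation).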

[7] = target: 3',5'-cyclic-AMP phosphodiesterase 4B (Homo sapiens) (UniProt Q07343); assay: qHTS Assay for Inhibitors of PDE-IV (AID 607; active = well fitted activation curve with a large enough effect in the main read-out, with a control signal flat, not every such curve was filed as active; also: % of control where 0% means no effect)
How it was run: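 The readout is membrane depolarisation from a cAMP-sensing CNG channel, detected with a potential dye at ex 535/em 590. Cells were HEK293-derived (endogenous PDE-IV) at 1000 cells/well, titrated up to 22.9 uM final.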

[8] = qHTS Assay for Lipid Storage Modulators (AID 1519; calls by dose curve); settings: Drosophila S3 cells, BODIPY lipid droplet/cell ratio, laser cytometry, cells loaded with oleic acid; for activity change, negative = inhibition: at 25.7 µM (top of the series)
How it was run: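 Cells seeded at 5,000 per well were treated with compounds over a concentration series and loaded with oleic acid (400 uM, as added). Lipid droplet fluorescence (488 nm excitation, 500-530 nm channel) was read by laser-scanning cytometry and normalized to 20 uM Triacsin C.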

[9] = target: ATP-dependent 6-phosphofructokinase (Trypanosoma brucei brucei) (UniProt O15648); assay: qHTS Assay to Find Inhibitors of T. brucei phosphofructokinase: hit validation (AID 492961)
How it was run: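 Reaction: 0.1 M triethanolamine pH 8.0, 5 mM MgCl2, F6P 0.5 mM, ATP 0.1 mM, PFK 1.25 nM, 45 min RT. Read-out: ADP-Glo luminescence. Analysis: concentration-response fits, classed by r2 and efficacy.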

[10] = target: Ubiquitin carboxyl-terminal hydrolase 1 (Homo sapiens) (UniProt O94782); assay: Inhibitors of USP1/UAF1: Pilot qHTS (AID 504865);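 also: rhodamine fluorescence freed from ubiquitin-rhodamine substrate followed over time; top concentration of the series differs between compounds; % is scaled to controls: 0 for no effect and ±100 for the full control effect; nearly all actives have a fitted effect of over 35% in size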
How it was run: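 USP1/UAF1 complex (1nM) preincubated with compound 15 min at room temperature, then Ub-Rho substrate (150nM final) added. Fluorescence read kinetically at 480/540 nm, 6 reads every 60 seconds. Buffer: 50mM HEPES pH 7.8, 0.5mM EDTA, 0.1 mg/ml BSA, 1mM TCEP, 0.01% Tween-20.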

[11] = qHTS profiling for inhibitors of Plasmodium falciparum proliferation (AID 504749);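 also: 0% = DMSO vehicle and full inhibition = artemisinin control; nearly all actives have a fitted effect of over 60% in size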; settings: P. falciparum in erythrocytes, SYBR Green DNA, 72 h
How it was run: (§1)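 Fluorescence of SYBR Green-bound parasite DNA, read at 485/535 nm, served as the growth measure. Infected erythrocytes were cultured with compound 72 h; artemisinin (0.29 uM) and DMSO wells defined the normalization range.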

C2A = assay: as above; settings: P. falciparum in erythrocytes, SYBR Green DNA, 72 h; series mostly up to 12.8 µM
How it was run: as §1

CP201 = assay: as above; settings: P. falciparum in erythrocytes, SYBR Green DNA, 72 h; series mostly up to 12.8 µM
How it was run: as §1

CP238 = assay: as above; settings: P. falciparum in erythrocytes, SYBR Green DNA, 72 h; series mostly up to 12.8 µM
How it was run: as §1

CP250 = assay: as above; settings: P. falciparum in erythrocytes, SYBR Green DNA, 72 h; series mostly up to 12.8 µM
How it was run: as §1

FAB9 = assay: as above; settings: P. falciparum in erythrocytes, SYBR Green DNA, 72 h; series mostly up to 12.8 µM
How it was run: as §1

JCK = assay: as above; settings: P. falciparum in erythrocytes, SYBR Green DNA, 72 h; series mostly up to 12.8 µM
How it was run: as §1

PC49 = assay: as above; settings: P. falciparum in erythrocytes, SYBR Green DNA, 72 h; series mostly up to 12.8 µM
How it was run: as §1

SC27B = assay: as above; settings: P. falciparum in erythrocytes, SYBR Green DNA, 72 h; series mostly up to 12.8 µM
How it was run: as §1

[12] = S16 Schwann cell PMP22 intronic element firefly luciferase assay (AID 624032);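 also: plate controls were DMSO for no effect and PTC124 positive control mean for full effect; nearly all actives have a fitted effect of over 30% in size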
How it was run: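 Rat S16 Schwann cells stably carrying a PMP22 intronic element-driven Fluc reporter were seeded overnight, then exposed to compounds for 24 h at 37 °C. Luminescence was normalized to PTC124 (positive control) and DMSO (0% activity).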

[13] = measured here: cell count channel max response
[14] = measured here: lipid channel max response
[15] = at 12.8 µM (top of the series), parasite line A
[16] = at 12.8 µM (top of the series), parasite line B

Sequence of Glucocorticoid receptor (Homo sapiens) (P04150 whole entry, looked up, the tested form may be a part): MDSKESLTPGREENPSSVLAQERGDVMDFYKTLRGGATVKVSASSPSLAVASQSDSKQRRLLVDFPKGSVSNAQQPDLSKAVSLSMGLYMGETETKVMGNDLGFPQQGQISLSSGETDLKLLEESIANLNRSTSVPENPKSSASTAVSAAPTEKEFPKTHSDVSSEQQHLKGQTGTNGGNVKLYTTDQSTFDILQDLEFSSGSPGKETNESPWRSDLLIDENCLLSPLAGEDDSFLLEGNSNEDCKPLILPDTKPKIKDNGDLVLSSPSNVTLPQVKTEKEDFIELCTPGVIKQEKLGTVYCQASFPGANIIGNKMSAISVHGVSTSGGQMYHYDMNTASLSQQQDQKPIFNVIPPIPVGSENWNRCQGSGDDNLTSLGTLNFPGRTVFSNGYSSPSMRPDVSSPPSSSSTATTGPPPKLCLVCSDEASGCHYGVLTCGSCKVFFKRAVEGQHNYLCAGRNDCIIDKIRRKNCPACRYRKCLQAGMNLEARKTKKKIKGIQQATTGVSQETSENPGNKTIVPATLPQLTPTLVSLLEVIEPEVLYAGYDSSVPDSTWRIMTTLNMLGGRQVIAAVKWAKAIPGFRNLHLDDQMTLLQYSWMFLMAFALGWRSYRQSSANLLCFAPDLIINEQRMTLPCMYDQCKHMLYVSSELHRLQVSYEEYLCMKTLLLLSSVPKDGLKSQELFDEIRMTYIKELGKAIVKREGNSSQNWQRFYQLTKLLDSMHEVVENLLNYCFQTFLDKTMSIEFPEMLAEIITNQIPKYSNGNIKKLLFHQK
Sequence of 3',5'-cyclic-AMP phosphodiesterase 4B (Homo sapiens) (Q07343 whole entry, looked up): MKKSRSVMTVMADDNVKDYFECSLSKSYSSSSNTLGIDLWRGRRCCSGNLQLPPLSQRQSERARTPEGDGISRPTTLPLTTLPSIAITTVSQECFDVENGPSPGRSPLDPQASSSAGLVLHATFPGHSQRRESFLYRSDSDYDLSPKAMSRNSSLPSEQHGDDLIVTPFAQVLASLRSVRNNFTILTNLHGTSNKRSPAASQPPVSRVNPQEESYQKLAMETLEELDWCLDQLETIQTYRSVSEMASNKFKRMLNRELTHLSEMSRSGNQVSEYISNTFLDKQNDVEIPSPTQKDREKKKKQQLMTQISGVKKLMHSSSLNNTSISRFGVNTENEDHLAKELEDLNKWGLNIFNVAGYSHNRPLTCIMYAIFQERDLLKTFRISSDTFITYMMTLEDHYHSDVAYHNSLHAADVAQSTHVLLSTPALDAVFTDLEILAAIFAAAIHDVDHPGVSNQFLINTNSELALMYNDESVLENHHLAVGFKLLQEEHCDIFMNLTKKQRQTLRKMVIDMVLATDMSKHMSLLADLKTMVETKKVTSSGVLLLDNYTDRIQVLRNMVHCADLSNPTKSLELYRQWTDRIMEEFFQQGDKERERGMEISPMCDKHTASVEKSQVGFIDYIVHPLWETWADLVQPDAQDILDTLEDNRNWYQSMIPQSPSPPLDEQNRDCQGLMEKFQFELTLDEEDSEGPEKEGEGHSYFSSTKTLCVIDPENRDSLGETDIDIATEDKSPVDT
Sequence of ATP-dependent 6-phosphofructokinase (Trypanosoma brucei brucei) (O15648 whole entry, looked up): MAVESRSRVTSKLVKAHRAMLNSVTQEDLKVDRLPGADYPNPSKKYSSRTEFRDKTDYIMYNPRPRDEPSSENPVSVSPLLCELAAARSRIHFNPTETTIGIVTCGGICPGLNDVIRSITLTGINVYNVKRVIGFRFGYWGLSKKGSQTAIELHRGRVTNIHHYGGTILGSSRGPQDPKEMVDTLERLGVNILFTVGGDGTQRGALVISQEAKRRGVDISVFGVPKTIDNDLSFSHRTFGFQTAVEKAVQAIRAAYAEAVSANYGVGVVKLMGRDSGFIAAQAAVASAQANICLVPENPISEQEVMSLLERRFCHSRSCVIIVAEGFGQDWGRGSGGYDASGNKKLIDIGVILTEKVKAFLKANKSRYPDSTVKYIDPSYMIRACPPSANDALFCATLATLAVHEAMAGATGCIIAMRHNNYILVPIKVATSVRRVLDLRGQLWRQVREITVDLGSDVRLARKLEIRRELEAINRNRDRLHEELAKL
Sequence of Ubiquitin carboxyl-terminal hydrolase 1 (Homo sapiens) (O94782 whole entry, looked up): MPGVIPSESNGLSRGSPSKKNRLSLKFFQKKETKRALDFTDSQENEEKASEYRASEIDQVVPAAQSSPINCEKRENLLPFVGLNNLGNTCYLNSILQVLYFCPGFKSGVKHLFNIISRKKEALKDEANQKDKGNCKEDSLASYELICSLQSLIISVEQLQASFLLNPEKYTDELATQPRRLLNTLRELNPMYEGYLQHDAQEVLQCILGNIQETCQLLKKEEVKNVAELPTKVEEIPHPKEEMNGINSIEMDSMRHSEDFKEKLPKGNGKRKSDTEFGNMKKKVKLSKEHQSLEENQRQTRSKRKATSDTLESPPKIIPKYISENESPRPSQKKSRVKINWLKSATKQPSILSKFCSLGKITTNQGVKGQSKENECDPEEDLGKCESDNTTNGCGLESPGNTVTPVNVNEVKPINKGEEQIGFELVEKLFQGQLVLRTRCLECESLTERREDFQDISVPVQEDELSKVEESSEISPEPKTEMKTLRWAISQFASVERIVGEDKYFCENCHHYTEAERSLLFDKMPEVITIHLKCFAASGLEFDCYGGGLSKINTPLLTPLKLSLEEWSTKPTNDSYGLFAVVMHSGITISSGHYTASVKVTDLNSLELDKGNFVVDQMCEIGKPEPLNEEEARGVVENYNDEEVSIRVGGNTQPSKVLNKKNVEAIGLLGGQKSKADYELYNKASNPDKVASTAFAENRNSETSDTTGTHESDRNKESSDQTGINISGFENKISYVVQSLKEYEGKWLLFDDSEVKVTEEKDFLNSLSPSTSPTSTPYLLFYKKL

COc1ccc(C[C@@](C)(N)C(=O)O)cc1OC
-12.4%: max response [8, 14]
inactive: outcome [1] | activity change, negative = inhibition [2] -8.96% | outcome [3] | Potency [4] > 20.6 µM | Potency [5] > 20.6 µM | Potency [6] | outcome [7] | activity change, negative = inhibition [8] -2.09% | outcome [9] | Potency [10] | activity, negative = inhibition [11, 15] 3.21% | activity, negative = inhibition [11, 16] -23.5% | Potency (C2A) | Potency (CP201) | Potency (CP238) | Potency (CP250) | Potency (FAB9) | Potency (JCK) | Potency (PC49) | Potency (SC27B)
-10.3%: max response [8, 13]

c1ccc2c3c([nH]c2c1)[C@@H]1[C@H]2CC[C@H]([C@H]4CCCN[C@H]42)N1CC3
0.348%: max response [8, 13]
inactive: outcome [1] | outcome [3] | Potency [4] > 20.6 µM | Potency [5] > 20.6 µM | Potency [6] | outcome [7] | activity change, negative = inhibition [8] -1.37%
-3.2%: max response [8, 14]

CC(=O)OCC(=O)[C@@]12OC(C)(C)O[C@@H]1C[C@H]1[C@H]3C[C@H](F)C4=CC(=O)C=C[C@@]4(C)[C@]3(F)[C@H](O)C[C@@]12C
-17.4%: max response [8, 14]
active: Potency [4] 0.00175 µM | Potency [5] 0.0128 µM
inactive: outcome [1] | activity change, negative = inhibition [2] -1.01% | outcome [3] | Potency [6] | outcome [7] | activity change, negative = inhibition [8] -1.78% | outcome [9] | Potency [10] | Potency [12] | activity, negative = inhibition [11, 15] -6.81% | activity, negative = inhibition [11, 16] -12% | Potency (C2A) | Potency (CP201) | Potency (CP238) | Potency (CP250) | Potency (FAB9) | Potency (JCK) | Potency (PC49) | Potency (SC27B)
-13.1%: max response [8, 13]

CCC(=O)O[C@@]1(C(=O)SCF)[C@@H](C)C[C@H]2[C@@H]3C[C@@H](F)C4=CC(=O)C=C[C@@]4(C)[C@]3(F)[C@@H](O)C[C@]21C
inactive: outcome [1] | outcome [3] | Potency [6] | outcome [7] | activity change, negative = inhibition [8] 1.23% | outcome [9] | Potency [12] | Potency (C2A) | Potency (CP201) | Potency (CP250) | Potency (JCK) | Potency (SC27B)
-5.95%: max response [8, 14]
-7.35%: max response [8, 13]

COc1cc2nc(N3CCN(C(=O)[C@@H]4COc5ccccc5O4)CC3)nc(N)c2cc1OC
-1.61%: max response [8, 14]
-1.2%: max response [8, 13]
inactive: outcome [1] | outcome [3] | Potency [6] | outcome [7] | activity change, negative = inhibition [8] -1.08% | Potency [12] | activity, negative = inhibition ([11]; at 28.7 µM (top of the series), parasite line B) -13.1% | Potency (C2A) | Potency (CP201) | Potency (CP238) | Potency (CP250) | Potency (FAB9) | Potency (JCK) | Potency (PC49) | Potency (SC27B)
